Data published in PubChem BioAssay AID1272365 (Small Molecule Screening Facility, UW Madison, 2020).
Where “and” joins values, the source holds several entries; their conditions need not be identical. Identical values can stand only once. Out of some 430,000 compounds screened, about 2,600 (0.6%) were called active. For the sample, actives were picked, then their nearest neighbours and some compounds at random. Values without a mark were called inactive. No stated cut-off is given here; in the data, active means inhibition mostly above about 37% (no sharp cut-off); inactive means mostly below about 20%.

System: PriA–SSB C-terminal tail interaction (Klebsiella pneumoniae)
Experiment: blocks PriA binding to SSB C-terminal tail, primary screen, biochemical, AlphaScreen (AID 1272365);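 on inhibition: plate controls were negative control peptide for no effect and reference peptide for full effect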
Settings: AlphaScreen SSBct-PriA binding, biotinylated peptide; at 33 µM, stronger effect = higher value

Row | Structure (SMILES) | inhibition
1 | CC(=NNC(=O)c1c[nH]c2ccccc12)c1ccccn1 | 75.7% (active)
2 | O=C1/C(=C/c2cccs2)Oc2c1ccc1c2CN(Cc2ccccn2)CO1 | 101% (active)
3 | Cc1ccc(C(=O)NC(=S)NCc2cccnc2)cc1 | 46.3% (active)
4 | Cc1ccccc1NC(=O)CSc1ccc2nnc(-c3ccccn3)n2n1 | -4.51%
5 | CC(C)CC(COCc1ccc(Cl)cc1)N1CCN(C(=O)c2ccc(C(F)(F)F)cc2)CCC1=O (stereo not given) | -5.16%
6 | COc1ccccc1-n1cnc2cc(NS(=O)(=O)c3ccccc3)ccc21 | 73.9% (active)
7 | O=C(Nc1cc2ccccc2cc1NC(=O)c1ccc(N2C(=O)CCC2=O)cc1)c1ccc(N2C(=O)CCC2=O)cc1 | 0%
8 | Cc1nn(C)c(C)c1S(=O)(=O)NCC1CCN(c2ccccn2)CC1 | 2%
9 | N#CC1=C(N)Oc2c(sc3ccccc23)C1c1ccco1 (stereo not given) | 2.22%
10 | Cc1ccc2c(c1)C1CN(C)CCC1N2S(=O)(=O)c1ccc(Oc2ccc([N+](=O)[O-])cc2)cc1 (stereo not given) | 17.5%
11 | CCc1ccc(S(=O)(=O)NCC(O)COc2ccc(OC)cc2)cc1 (stereo not given) | -7.77%
12 | CCOC(=O)CSc1nc2cc(OC)c(OC)cc2c2nc(CCn3nc(C)cc3C)nn12 | 3%
13 | CC(=O)Nc1cccc(C(C)=NNc2ccc(S(=O)(=O)Nc3ccccc3C(=O)O)cc2[N+](=O)[O-])c1 | 12%
14 | O=C(c1ccccc1)c1ccccc1C(=O)N1CCC(Oc2ncccc2Cl)CC1 | 6%
15 | CN1CCC(=O)N([C@H](CO)Cc2ccccc2)CC1 | -2.41%
16 | COCCCNC(=O)c1ccc2c(c1)ncn2-c1ccccc1OC | -10.8%
17 | NC(=O)CSc1ccc2nnc(-c3ccccn3)n2n1 | 72% (active)
18 | COc1ccc(CCN2COc3ccc4c(c3C2)O/C(=C\c2ccco2)C4=O)cc1OC | 3%
19 | CCn1cc(NC(=O)N2CCCc3ccccc32)c2ccccc21 | 2%
20 | Oc1ccc(C=NNC(=S)Nc2cccnc2)c(O)c1O | 100% (active)

Row | Structure (SMILES) | inhibition
21 | Cc1cc(N2CCC(NC(=O)c3ccc4ncsc4c3)CC2)n[nH]1 | -7%
22 | N#CC1=C(N)Oc2c(ccc3cccnc23)C1c1ccncc1 (stereo not given) | 65.3% (active)
23 | O=C(NN=Cc1cccc2ccccc12)c1cccnc1 | -10.5%
24 | CCn1cc(NC(=O)N2CCc3ccccc32)c2ccccc21 | 40% (active)
25 | Cc1ccc2c(c1)C1CN(C)CCC1N2C(=O)c1ccccc1NS(=O)(=O)c1ccc(F)cc1C (stereo not given) | -3.86%
26 | Cc1ccc(C(=O)N/C(=C\c2cccs2)C(=O)NCCc2ccccn2)cc1C | -25.3%
27 | COCCN(Cc1ccncc1)C(=O)c1ccco1 | -8%
28 | COc1cc(NC(=O)CSc2nccn3nc(-c4ccc(Cl)cc4)cc23)cc(OC)c1 | 3%
29 | CN1CCc2cc(C(CNC(=O)C(=O)Nc3ccccc3F)N(C)C)ccc21 (stereo not given) | 14%
30 | CCCCc1ccc(Nc2c(C(=O)N3CCSCC3)cnc3nc(C)ccc23)cc1 | -6%
31 | O=S(=O)(Cc1ccccc1)NCC1CCN(c2cnccn2)CC1 | -1%
32 | COc1ccc(S(=O)(=O)NCCn2nc(-c3ccncc3)ccc2=O)cc1F | -6%
33 | O=C(c1cc(Cl)cc(Cl)c1)N1CCC(=O)N(C(COCc2ccccc2)Cc2ccccc2)CC1 (stereo not given) | 44.6% (active)
34 | Cc1c(C(=O)NC(=S)NCc2cccnc2)oc2ccccc12 | -8.37%
35 | CCCN(CCC)C(=O)Cn1c(=O)c2ccccc2n2c(=S)sc(-c3cccc(C)c3)c12 | 7%
36 | COc1ccc2oc(-c3csc(NC(=O)c4ccc(N5C(=O)CCC5=O)cc4)n3)cc2c1 | 6%
37 | COc1ccc(/C=N/Nc2ccccc2[N+](=O)[O-])c(C(=O)O)c1OC | inactive
38 | CCc1ccc2nc(Nc3nc4ccc(NC(C)=O)cc4s3)sc2c1 | 2%
39 | Cc1ccc2nc3sc(Nc4ccc(C)c(Cl)c4)nn3c(=O)c2c1 | -4%
40 | O=C(c1ccccn1)N1CC(N2C(=O)CCC2=O)C1 | -11%

Row | Structure (SMILES) | inhibition
41 | Fc1cc(Br)ccc1NC(=S)Nc1cccnc1 | -8.39%
42 | COc1ncc(NC(=O)c2snnc2C)cn1 | 1%
43 | O=C(Nc1nc(-c2ccc(Cl)cc2Cl)cs1)c1ccc(N2C(=O)CCC2=O)cc1 | 64% (active)
44 | C/C(=N/N=C1/NC(=O)CS1)c1ccccc1 | -2%
45 | COc1cccc2c1C(=O)c1c(O)c3c(c(O)c1C2=O)CC(O)(C(C)=NNC(=O)c1ccc(Cl)c(Cl)c1)CC3OC1CC(N)C(O)C(C)O1 (stereo not given) | 57.5% (active)
46 | Cn1cc(NC(=O)N2CCc3ccccc3C2)c2ccccc21 | -3%
47 | Cc1cccc(OCCNC(=S)NC(=O)c2cccnc2)c1 | 1.76%
48 | CC(=NNC(=O)c1ccc(F)cc1)c1ccccn1 | -1.36%
49 | COc1ccc(F)cc1S(=O)(=O)Nc1ccc2c(c1)CCCN2S(=O)(=O)c1ccccc1 | 1%
50 | CCOC(=O)CNC(=O)CSc1ccc2nnc(-c3cccnc3)n2n1 | 2.63%
51 | CCN(CC)c1ccc(C=NNC(=O)c2c[nH]c3ccccc23)cc1 | 16.7%
52 | CC(=O)Nc1ccc(OCC(O)CN(c2ccc(C)cc2)S(C)(=O)=O)cc1 (stereo not given) | -18%
53 | Nc1cncc2cccnc12 | -8%
54 | O=C(NCc1cccs1)C(=O)Nc1cccc(F)c1 | -15%
55 | Cc1ccc(NS(=O)(=O)c2ccc(N/N=C/c3ccccc3OCC(=O)O)c([N+](=O)[O-])c2)c(C)c1 | active
56 | CCOc1ccc(-c2ccc(=O)n(CC(=O)N3CCOCC3)n2)cc1 | -1%
57 | CC1=NN(CCN2CCN(c3ccc(F)cc3)CC2)c2nc3c(c(=O)n(C)c(=O)n3C)n2C1 | 6% and -7%
58 | Cc1ccc2c(c1)C1CN(C)CCC1N2S(=O)(=O)c1cccc(F)c1 (stereo not given) | 39.2% (active)
59 | COc1ccc(OCC(O)CNc2ccc(C)cc2)cc1 (stereo not given) | 36% (active)
60 | CN(C)c1ccc(C=NN=C2NC(=O)/C(=C/c3ccc([N+](=O)[O-])cc3)S2)cc1 | -15.2%
